# Inconclusive results are not listed. Activity calls are given as the source filed them. Cut-off read from the data, not from the text of the source, unless noted: active = inhibition above about 80%; inactive = the rest.
# What was measured:
# [1] = hESC survival regulators, cell-based (AID 493140; call rule not given here;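 note: cells exposed to compounds for four days before counting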); details: human embryonic stem cell survival screen; stronger effect = higher value
# [2] = LFS_MB_1R medulloblastoma cell growth inhibition, synergistic combos for chromothripsis tumors, cisplatin or BGB combos (AID 1671452); details: LFS_MB_1R medulloblastoma cells, stronger effect = higher value;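 note: cells exposed for 96 hours before readout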
# [3] = CRL2098 osteosarcoma cell growth inhibition, synergistic combos for chromothripsis tumors, BGB or cisplatin IC20 combos (AID 1671454); details: CRL2098 osteosarcoma cells, drug combinations, stronger effect = higher value;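 note: cells exposed for 96 h before readout; 0% = vehicle DMSO and 100% = killing by high DMSO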
# [4] = HD-MB03 medulloblastoma cell growth inhibition, synergistic combos for chromothripsis tumors, BGB or cisplatin IC20 combos (AID 1671455; in the data active = inhibition above about 83%;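 note: 0% = vehicle DMSO and 100% = high DMSO as cytotoxic control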); details: HD-MB03 medulloblastoma cells, stronger effect = higher value
# [5] = UWB1.289 ovarian carcinoma cell growth inhibition, synergistic combos for chromothripsis tumors, BGB or cisplatin combos (AID 1671456); details: UWB1.289 ovarian carcinoma cells, stronger effect = higher value;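 note: cells exposed to compound for four days; 0% = vehicle DMSO and 100% = killing by high DMSO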
# [6] = LFS_MB_2R medulloblastoma cell growth inhibition, synergistic combos for chromothripsis tumors, cisplatin combos (AID 1671457); details: LFS_MB_2R medulloblastoma cells, stronger effect = higher value;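 note: cells exposed to compound for four days before readout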
# [7] = UWB1.289_BRCA1 ovarian cancer growth, cell-based, BGB or cisplatin combinations (AID 1671459); details: UWB1.289 BRCA1 ovarian carcinoma, drug combinations, stronger effect = higher value
# [8] = human astrocyte viability loss, single and combined drugs, cytotoxicity control for chromothriptic childhood tumor combination screen, cell-based, BGB or cisplatin IC20 combos (AID 1671460); details: Human astrocytes, drug combinations, stronger effect = higher value;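 note: cells exposed to compounds for 96 hours before viability readout; 0% = vehicle and 100% = killing control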
# [9] = protection against mutant huntingtin cytotoxicity, PC12 cells, LDH release (AID 1610); details: PC12 mutant huntingtin toxicity, final LDH at 4 uM, stronger effect = lower value
# [10] = mitochondrial permeability transition inhibitors (AID 1580; call rule not given here); details: isolated mitochondria, permeability transition inhibition
# [11] = inhibitors of polyQ aggregate elongation, biochemical, solid-phase synthetic aggregates, QA3 (AID 1585; call rule not given here); details: biotin-polyQ incorporation; EC50: measured here: elongation inhibition potency; inhibition: at 100 µM, stronger effect = higher value
# [12] = enhancers of SMN2 over SMN1 splicing, cell-based, SMN2/SMN1 luciferase reporters (AID 1598; call rule not given here); details: SMN2 vs SMN1 luciferase splicing reporter cells, at 10 µM; SMN1 luciferase ratio: measured here: SMN1 luciferase reporter average; SMN2 luciferase ratio: measured here: SMN2 luciferase reporter average, stronger effect = higher value; SMN2/SMN1 luciferase ratio: stronger effect = higher value
# [13] = measured here: combination with cisplatin, at 0.5 µM
# [14] = measured here: combination with cisplatin, at 5 µM
smiles,measurement,setting,value
CC1(C)S[C@@H]2[C@H](NC(=O)[C@H](C(=O)O)c3ccsc3)C(=O)N2[C@H]1C(=O)O,survival,[1],15.8 (inactive)
C=CC1=C(C)C2=CC3=NC(=C(CC(=O)O)C4=NC(=C(C)C4=C(O)O)C=c4[nH]c(c(C)c4CC)=CC1=N2)C(CCC(=O)O)C3C (stereo not drawn),inhibition,[2]; at 0.5 µM,-18.3% (inactive)
same,inhibition,"[2]; measured here: combination with BGB IC40, at 0.05 µM",-22.1%
same,inhibition,[2]; [13],-13.2%
same,inhibition,[2]; [14],-2.96%
same,inhibition,[3]; at 0.5 µM,-39.9% (inactive)
same,inhibition,"[3]; measured here: combination with BGB at IC20, at 0.5 µM",-14.4%
same,inhibition,"[3]; measured here: combination with cisplatin at IC20, at 0.5 µM",-71.5%
same,inhibition,[4]; at 0.5 µM,-9.12% (inactive)
same,inhibition,"[4]; measured here: combo with BGB at IC20, at 0.5 µM",-0.977%
same,inhibition,"[4]; measured here: combo with cisplatin at IC20, at 0.5 µM",-18.8%
same,inhibition,[5]; at 0.5 µM,-0.22% (inactive)
same,inhibition,"[5]; measured here: inhibition with BGB combination, at 0.05 µM",-17.7%
same,inhibition,"[5]; measured here: inhibition with cisplatin combination, at 0.05 µM",-4.64%
same,inhibition,[6]; at 0.5 µM,-20% (inactive)
same,inhibition,[6]; [13],-3.5%
same,inhibition,[6]; [14],-14.7%
same,inhibition,"[7]; BGB combination, concentration series, at 5 µM",12.6%
same,inhibition,[7]; at 0.5 µM,-3.06% (inactive)
same,inhibition,"[7]; cisplatin combination, concentration series, at 5 µM",10.4%
same,inhibition,[8]; at 0.5 µM,-8.5% (inactive)
same,inhibition,"[8]; measured here: combo with BGB IC20, at 0.5 µM",-9.9%
same,inhibition,"[8]; measured here: combo with cisplatin IC20, at 0.5 µM",-17.9%
C=C1C(=O)OC2C1CCC1(C)CCC=C(C)C21 (stereo not drawn),normalised LDH release,[9],0.89
CC(NC(=O)C(NC(=O)OCc1ccccc1)C(C)C)C(=O)NC(CC(=O)O)C(=O)OC(F)F (stereo not drawn),normalised LDH release,[9],0.83
CC[C@@H](C(=O)C(C)[C@@H](O)[C@H](C)CCc1ccc(C)c(O)c1C(=O)O)C1OC(CC)(C2CC[C@](O)(CC)[C@H](C)O2)C[C@@H]1C (stereo partly drawn),EC50,[10],0.1 µM (active)
O=c1c(O)cc2c(O)oc3c(=O)c(O)cc4c3c2c1CC=4O,EC50,[11],44 µM
same,inhibition,[11],82% (active)
CCCCC(=O)OC1(C(=O)CO)C(C)CC2C3CCC4=CC(=O)C=CC4(C)[C@@]3(F)[C@@H](O)CC21C (stereo partly drawn),normalised LDH release,[9],0.899
CC[C@@]1(O)C[C@H](OC2CC(N(C)C)C(OC3CC(O)C(OC4CCC(=O)C(C)O4)C(C)O3)C(C)O2)c2c(cc3c(c2O)C(=O)c2c(O)cccc2C3=O)[C@H]1C(=O)OC (stereo partly drawn),SMN1 luciferase ratio,[12],1.26
same,SMN2/SMN1 luciferase ratio,[12],1.34 (active)
same,SMN2 luciferase ratio,[12],1.64
same,normalised LDH release,[9],0.363

# — PubChem BioAssay
